Laboratory results: PubChem BioAssay AID1259418 (Broad Institute, 2018)
In all, about 3,400 compounds went through this assay and about 840 (25%) were called active. Inconclusive results (about 11%) are left out. The list is a sample of the results. Results with a measured potency or affinity are listed apart. Unmarked numbers belong to inactive results.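 Rule for the calls: active = fitted half-maximal concentration of signal decrease at or below twice the sample's top tested concentration; inconclusive = flat curve between -70 and -30 percent, or poor fit; inactive = flat within 30 percent, signal rise, or potency above limit.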

assay: inhibitors of Toxoplasma growth in IFN-γ-primed HeLa – cell-based, ME49Luc, luciferase, 72 h, dose response (AID 1259418); details: T. gondii ME49Luc in IFN-y HeLa, hits give low values, -100% = high-dose IFN-γ control wells; at 19.5 µM unless noted

Row | Compound | max activity
1 | Cc1cccc(-c2nc(Cn3nnc(-c4nc(-c5ccccc5Cl)no4)c3C)c(C)o2)c1 | 15.3% [at 10 µM]
2 | CCc1ccccc1NC(=O)Nc1ccc(-c2nc(-c3ccccc3)co2)cc1 | 13.1% [at 5 µM]
3 | Cc1nc(-c2ccc(F)cc2)sc1-c1ccc(SCc2ccc(Cl)cc2)nn1 | -5.59% [at 1.35 µM]
4 | COc1cccc(C(=O)Nc2ccc(-c3nc(-c4ccc(C)cc4C)co3)cc2)c1 | 37.5%
5 | Cc1ccc(C)c(-c2coc(-c3ccc(NC(=O)C(C)C)cc3)n2)c1 | 14.2%
6 | COc1ccccc1-c1nc(Cn2nnc(-c3nc(-c4ccc(OC(C)C)cc4)no3)c2C)c(C)o1 | -5.67% [at 1.35 µM]
7 | COc1cccc(-c2nc3c(s2)CN(C(=O)Nc2ccc(OC)cc2OC)CC3)c1 | 52.4%
8 | CC(C)OCCCNC(=O)CC1Nc2c3ccccc3nc(=S)n2C1=O (stereo not drawn) | 19.5% [at 0.16 µM]
9 | CCOc1ccc(-c2nc3c(s2)CN(S(=O)(=O)c2ccc(F)cc2)CC3)cc1 | 36.2%
10 | CCN(C(=O)COc1nc(C)nc2ccccc12)c1ccccc1 | 18.8% [at 0.68 µM]
11 | CCc1nc(OCC(=O)N(CC)c2ccccc2)c2ccccc2n1 | 9.96% [at 10 µM]
12 | CSc1ccc(-c2noc(-c3nnn(Cc4nc(-c5cccc(Cl)c5)oc4C)c3C)n2)cc1 | 12.2% [at 0.16 µM]
13 | Cc1ccc(NC(=O)CN2CCC3(CC2)N=C(c2ccc(Cl)cc2)C(=O)N3)cc1C | -6.27% [at 0.68 µM]
14 | COc1ccc(-c2nc3c(s2)CN(S(=O)(=O)c2ccc(Cl)cc2)CC3)cc1 | 8.74%
15 | COc1ccc(-c2nc(Cn3c(=O)c4cccnc4n(-c4ccccc4)c3=O)c(C)o2)cc1 | -4.3% [at 2.6 µM]
16 | CCc1c(C)sc2c1CCN(Cc1nc(-c3ccc(C)cc3)oc1C)C2c1ccccc1 (stereo not drawn) | 11.6%
17 | Cc1oc(-c2ccccc2)nc1Cn1nnc(-c2nc(-c3ccccc3Cl)no2)c1C | 7.39%
18 | COC(=O)c1cccc(NC(=O)Nc2ccc(-c3nc(-c4ccccc4)co3)cc2)c1 | 9.82%
19 | COc1cccc(C(=O)N2CCC3(CC2)Nc2ccc(C)c(C)c2-n2cccc23)c1 | -8.8% [at 0.16 µM]
20 | CN(C[C@H]1[C@H](c2ccccc2)[C@@H](CO)N1CC1CC1)C(=O)c1ccc(F)cc1 | 49.7%
21 | O=C(C1CCC1)N1CC(=O)N2[C@H](CO)[C@H](c3ccc(Br)cc3)[C@H]2C1 | 54.7%
22 | CN(C)CC(=O)N1C[C@@H]2N[C@H](C1)C2c1ccc(-c2ccccc2F)cc1 (stereo partly drawn) | 5.96% [at 10 µM]
23 | CCc1nc(OCC(=O)Nc2cccc(Cl)c2)c2ccccc2n1 | 20.4% [at 0.16 µM]
24 | CCOc1ccc(-c2nc3c(s2)CN(S(=O)(=O)c2cccc(Cl)c2C)CC3)cc1 | 15.9% [at 10 µM]

Row | Compound | max activity
25 | Cc1ccc(C)c(-c2coc(-c3ccc(NC(=O)NCc4ccco4)cc3)n2)c1 | -45.2% [at 1.35 µM]
26 | Cc1nc(CCNC(=O)C2CCN(C(=O)c3ccc(F)cc3)CC2)cs1 | 11.3% [at 2.6 µM]
27 | COc1cccc(C(=O)N2CCC(C(=O)NCCc3csc(C)n3)CC2)c1 | -13.8% [at 0.16 µM]
28 | Cc1nc(CCNC(=O)C2CCN(C(=O)c3ccc(Cl)cc3)CC2)cs1 | -28.7%
29 | Cc1nc(CCNC(=O)C2CCN(C(=O)c3cccc(F)c3)CC2)cs1 | -15.3%
30 | CCCNC(=O)C[C@H]1CC[C@@H]2[C@H](COC[C@H](O)CN2C(=O)Nc2ccc(Cl)c(Cl)c2)O1 | 33.9%
31 | O=C(C[C@H]1CC[C@H]2[C@@H](COC[C@@H](O)CN2C(=O)c2cc(Cl)cc(Cl)c2)O1)N1CCc2ccccc2C1 | 26.3% [at 10 µM]
32 | CCOc1ccc(-c2nc3c(s2)CN(S(=O)(=O)c2ccc(F)cc2F)CC3)cc1 | 95.1%
33 | Clc1ccc(-c2nc(NCc3cccs3)c3ccccc3n2)cc1 | 13.5% [at 0.35 µM]
34 | CCc1nc(OCC(=O)Nc2ccc(Br)cc2F)c2ccccc2n1 | 35.6% [at 0.68 µM]
35 | O=S(=O)(c1ccc(F)cc1)N1CCCCN2[C@H](C1)[C@H](c1ccc(-c3cncnc3)cc1)[C@@H]2CO | 22.1% [at 10 µM]
36 | CCOC(=O)Cc1ccc(NC(=O)Nc2ccc(-c3nc(-c4ccc(C)cc4C)co3)cc2)cc1 | 11.1%
37 | Cc1ccc(-c2nc(Cn3nnc(-c4nc(-c5ccc(Cl)cc5)no4)c3C)c(C)o2)cc1 | -14.4% [at 0.68 µM]
38 | Cc1cccc(C2=NC3(CCN(CC(=O)Nc4ccc(F)cc4F)CC3)NC2=O)c1 | -4.98% [at 0.68 µM]
39 | COc1cccc(CC(=O)Nc2ccc(-c3nc(-c4ccc(C)cc4C)co3)cc2)c1 | -8.08% [at 1.35 µM]
40 | CCn1cc(CN2CCCC2c2cc(C(C)C)on2)c2ccccc21 (stereo not drawn) | 8.42% [at 0.16 µM]
41 | CCn1cc(CN2CCCC2c2cc(C(C)C)no2)c2cc(OC)ccc21 (stereo not drawn) | 5.61% [at 0.16 µM]
42 | COC(=O)Cn1cc(CN2CCCC2c2cc(C(C)C)no2)c2cc(OC)ccc21 (stereo not drawn) | 18.8% [at 0.35 µM]
43 | CCOC(=O)Cn1cc(CN2CCCC2c2c(C)noc2CC)c2ccccc21 (stereo not drawn) | 12.1% [at 0.16 µM]
44 | COc1ccc(CC(=O)N2CCC3(CC2)Nc2ccc(C)c(C)c2-n2cccc23)cc1 | 9.26% [at 0.68 µM]
45 | COc1ccccc1NC(=O)N1CCc2nc(-c3ccc(C)cc3)sc2C1 | 44.9%
46 | Cc1ccccc1-c1nc(CN2CCN(C(=O)Nc3ccc(Cl)cc3)CC2)c(C)o1 | -10.3% [at 0.35 µM]
47 | Cc1nc(N2CCCC2)nc2c1CCN(C(=O)c1ccoc1C)CC2 | -9.94% [at 0.3 µM]
48 | CN(C)c1nc(N2CCOCC2)nc2c1CN(Cc1cccs1)CC2 | 13.4% [at 5 µM]
